# Active and inactive are the calls of the source. The call rests on the fitted dose curve; in most records, active means well fitted curve in the direction sought with a large enough effect in the repeat runs; inconclusive means weak or mixed curves; inactive means flat fitted curve, though single readings scatter.
# Assay: qHTS assay to test for compound auto fluorescence at 535 nm (green) in HEK293 cells (AID 720680)
# Conditions: green autofluorescence 485/535 nm; series mostly up to 91.3 µM
row,SMILES,outcome
1,NC(=O)CI,inactive
2,O=C(CCl)c1ccc(Cl)cc1Cl,inactive
3,CO/C=C(/C(=O)OC)c1ccccc1COc1cccc(C(F)(F)F)n1,inactive
4,[CH3][Sn]([CH3])([Cl])[Cl],inactive
5,Cc1ccc(-c2c(Cl)nc(C#N)n2S(=O)(=O)N(C)C)cc1,inactive
6,CCN(C)N=O,inactive
7,CCC(Br)(CC)C(=O)NC(N)=O,inactive
8,N#Cc1cc(I)c(O)c(I)c1,inactive
9,O=[N+]([O-])C(Br)(CO)CO,inactive
10,COCCOCCO,inactive
11,Nc1ccc(N=Nc2ccc(-c3ccc(N=Nc4c(S(=O)(=O)O)cc5cc(S(=O)(=O)O)c(N=Nc6ccccc6)c(O)c5c4N)cc3)cc2)c(N)c1,inactive
12,O=C1C(Cl)C(CCl)CN1c1cccc(C(F)(F)F)c1 (configuration not stated),inactive
13,CCOC(=O)[C@]1(c2ccccc2)Oc2ccccc2[C@@H]1N,inactive
14,O=C1NCN(c2ccccc2)C12CCN(CCCOc1ccc(F)cc1)CC2,inactive
15,CCC(C)(NC(=O)c1cc(Cl)c(C)c(Cl)c1)C(=O)CCl (configuration not stated),inactive
16,NS(=O)(=O)C(F)(F)C(F)(F)C(F)(F)C(F)(F)C(F)(F)C(F)(F)C(F)(F)C(F)(F)F,inactive
17,CCn1cc[n+](C)c1,inactive

row,SMILES,outcome
1,O=NN1CCNCC1,inactive
2,CC(=O)c1cc2c(cc1C)C(C)(C)C(C)CC2(C)C (configuration not stated),inactive
3,O=C=Nc1ccc(Cl)cc1,inactive
4,CCOP(=S)(OCC)Oc1cc(Cl)c(Br)cc1Cl,inactive
5,C=CCN1CC[C@]23c4c5ccc(O)c4O[C@H]2C(=O)CC[C@@]3(O)[C@H]1C5,inactive
6,Nc1ccc([N+](=O)[O-])cc1[N+](=O)[O-],inactive
7,CC(C)N(CCC(C(N)=O)(c1ccccc1)c1ccccn1)C(C)C (configuration not stated),inactive
8,C(=NC1CCCCC1)=NC1CCCCC1,inactive
9,CC1(C)CCC(Cc2ccc(Cl)cc2)C1(O)Cn1cncn1 (configuration not stated),inactive
10,ClCc1ccccc1,inactive
11,O=C(O)c1ccccc1C(=O)Nc1cccc2ccccc12,inactive
12,Clc1cccc2ccccc12,inactive
13,CCCCN=C=O,inactive
14,CN1C(=O)C(O)N=C(c2ccccc2)c2cc(Cl)ccc21 (configuration not stated),inactive
15,Cn1cc[n+](C)c1 (tested in a mixture with another compound),inactive
16,C=COC(C)=O,inactive
17,COC(C)(C)CCC[C@H](C)C/C=C/C(C)=C/C(=O)OC(C)C,inactive

# Assay: qHTS assay to test for compound auto fluorescence at 460 nm (blue) in HEK293 cell free culture (AID 720681)
# Conditions: cell-free medium, autofluorescence 405/460 nm (blue); series mostly up to 91.3 µM
# Summary of the method: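 Blue fluorescence (Ex 405/Em 460 nm, triamterene-equivalent) was read immediately after pin transfer of compound or DMSO into medium (DMEM, 10% FBS) without cells.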
row,SMILES,outcome
1,NC(=O)CI,inactive
2,O=C(CCl)c1ccc(Cl)cc1Cl,inactive
3,CO/C=C(/C(=O)OC)c1ccccc1COc1cccc(C(F)(F)F)n1,inactive
4,[CH3][Sn]([CH3])([Cl])[Cl],inactive
5,Cc1ccc(-c2c(Cl)nc(C#N)n2S(=O)(=O)N(C)C)cc1,inactive
6,CCN(C)N=O,inactive
7,CCC(Br)(CC)C(=O)NC(N)=O,inactive
8,N#Cc1cc(I)c(O)c(I)c1,inactive
9,O=[N+]([O-])C(Br)(CO)CO,inactive
10,COCCOCCO,inactive
11,Nc1ccc(N=Nc2ccc(-c3ccc(N=Nc4c(S(=O)(=O)O)cc5cc(S(=O)(=O)O)c(N=Nc6ccccc6)c(O)c5c4N)cc3)cc2)c(N)c1,inactive
12,O=C1C(Cl)C(CCl)CN1c1cccc(C(F)(F)F)c1 (configuration not stated),inactive
13,CCOC(=O)[C@]1(c2ccccc2)Oc2ccccc2[C@@H]1N,inactive
14,O=C1NCN(c2ccccc2)C12CCN(CCCOc1ccc(F)cc1)CC2,inactive
15,CCC(C)(NC(=O)c1cc(Cl)c(C)c(Cl)c1)C(=O)CCl (configuration not stated),inactive
16,NS(=O)(=O)C(F)(F)C(F)(F)C(F)(F)C(F)(F)C(F)(F)C(F)(F)C(F)(F)C(F)(F)F,inactive
17,CCn1cc[n+](C)c1,inactive

row,SMILES,outcome
1,O=NN1CCNCC1,inactive
2,CC(=O)c1cc2c(cc1C)C(C)(C)C(C)CC2(C)C (configuration not stated),inactive
3,O=C=Nc1ccc(Cl)cc1,inactive
4,CCOP(=S)(OCC)Oc1cc(Cl)c(Br)cc1Cl,inactive
5,C=CCN1CC[C@]23c4c5ccc(O)c4O[C@H]2C(=O)CC[C@@]3(O)[C@H]1C5,inactive
6,Nc1ccc([N+](=O)[O-])cc1[N+](=O)[O-],inactive
7,CC(C)N(CCC(C(N)=O)(c1ccccc1)c1ccccn1)C(C)C (configuration not stated),inactive
8,C(=NC1CCCCC1)=NC1CCCCC1,inactive
9,CC1(C)CCC(Cc2ccc(Cl)cc2)C1(O)Cn1cncn1 (configuration not stated),inactive
10,ClCc1ccccc1,inactive
11,O=C(O)c1ccccc1C(=O)Nc1cccc2ccccc12,inactive
12,Clc1cccc2ccccc12,inactive
13,CCCCN=C=O,inactive
14,CN1C(=O)C(O)N=C(c2ccccc2)c2cc(Cl)ccc21 (configuration not stated),inactive
15,Cn1cc[n+](C)c1 (tested in a mixture with another compound),inactive
16,C=COC(C)=O,inactive
17,COC(C)(C)CCC[C@H](C)C/C=C/C(C)=C/C(=O)OC(C)C,inactive

# Assay: qHTS assay to test for compound auto fluorescence at 535 nm (green) in HEK293 cell free culture (AID 720682)
# Conditions: cell-free medium, green autofluorescence 485/535 nm; series mostly up to 91.3 µM
# Summary of the method: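 Steps: dispense DMEM/10% FBS into empty wells; pin in compound or DMSO; measure fluorescence at 485/535 nm. Values are fluorescein equivalents.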
row,SMILES,outcome
1,NC(=O)CI,inactive
2,O=C(CCl)c1ccc(Cl)cc1Cl,inactive
3,CO/C=C(/C(=O)OC)c1ccccc1COc1cccc(C(F)(F)F)n1,inactive
4,[CH3][Sn]([CH3])([Cl])[Cl],inactive
5,Cc1ccc(-c2c(Cl)nc(C#N)n2S(=O)(=O)N(C)C)cc1,inactive
6,CCN(C)N=O,inactive
7,CCC(Br)(CC)C(=O)NC(N)=O,inactive
8,N#Cc1cc(I)c(O)c(I)c1,inactive
9,O=[N+]([O-])C(Br)(CO)CO,inactive
10,COCCOCCO,inactive
11,Nc1ccc(N=Nc2ccc(-c3ccc(N=Nc4c(S(=O)(=O)O)cc5cc(S(=O)(=O)O)c(N=Nc6ccccc6)c(O)c5c4N)cc3)cc2)c(N)c1,inactive
12,O=C1C(Cl)C(CCl)CN1c1cccc(C(F)(F)F)c1 (configuration not stated),inactive
13,CCOC(=O)[C@]1(c2ccccc2)Oc2ccccc2[C@@H]1N,inactive
14,O=C1NCN(c2ccccc2)C12CCN(CCCOc1ccc(F)cc1)CC2,inactive
15,CCC(C)(NC(=O)c1cc(Cl)c(C)c(Cl)c1)C(=O)CCl (configuration not stated),inactive
16,NS(=O)(=O)C(F)(F)C(F)(F)C(F)(F)C(F)(F)C(F)(F)C(F)(F)C(F)(F)C(F)(F)F,inactive
17,CCn1cc[n+](C)c1,inactive

row,SMILES,outcome
1,O=NN1CCNCC1,inactive
2,CC(=O)c1cc2c(cc1C)C(C)(C)C(C)CC2(C)C (configuration not stated),inactive
3,O=C=Nc1ccc(Cl)cc1,inactive
4,CCOP(=S)(OCC)Oc1cc(Cl)c(Br)cc1Cl,inactive
5,C=CCN1CC[C@]23c4c5ccc(O)c4O[C@H]2C(=O)CC[C@@]3(O)[C@H]1C5,inactive
6,Nc1ccc([N+](=O)[O-])cc1[N+](=O)[O-],inactive
7,CC(C)N(CCC(C(N)=O)(c1ccccc1)c1ccccn1)C(C)C (configuration not stated),inactive
8,C(=NC1CCCCC1)=NC1CCCCC1,inactive
9,CC1(C)CCC(Cc2ccc(Cl)cc2)C1(O)Cn1cncn1 (configuration not stated),inactive
10,ClCc1ccccc1,inactive
11,O=C(O)c1ccccc1C(=O)Nc1cccc2ccccc12,inactive
12,Clc1cccc2ccccc12,inactive
13,CCCCN=C=O,inactive
14,CN1C(=O)C(O)N=C(c2ccccc2)c2cc(Cl)ccc21 (configuration not stated),inactive
15,Cn1cc[n+](C)c1 (tested in a mixture with another compound),inactive
16,C=COC(C)=O,inactive
17,COC(C)(C)CCC[C@H](C)C/C=C/C(C)=C/C(=O)OC(C)C,inactive
